Most compounds without a hit are left out; they make up all but 5.8% or so of the library.
ALOX12 inh: blocks human arachidonate 12S-lipoxygenase | Potency, µM (series often up to 108 µM), hits mostly inhibitors | purified 12hLO, xylenol orange hydroperoxide absorbance | P18054 | 1.1% of 580,000 active
Target sequence (P18054 whole entry, looked up): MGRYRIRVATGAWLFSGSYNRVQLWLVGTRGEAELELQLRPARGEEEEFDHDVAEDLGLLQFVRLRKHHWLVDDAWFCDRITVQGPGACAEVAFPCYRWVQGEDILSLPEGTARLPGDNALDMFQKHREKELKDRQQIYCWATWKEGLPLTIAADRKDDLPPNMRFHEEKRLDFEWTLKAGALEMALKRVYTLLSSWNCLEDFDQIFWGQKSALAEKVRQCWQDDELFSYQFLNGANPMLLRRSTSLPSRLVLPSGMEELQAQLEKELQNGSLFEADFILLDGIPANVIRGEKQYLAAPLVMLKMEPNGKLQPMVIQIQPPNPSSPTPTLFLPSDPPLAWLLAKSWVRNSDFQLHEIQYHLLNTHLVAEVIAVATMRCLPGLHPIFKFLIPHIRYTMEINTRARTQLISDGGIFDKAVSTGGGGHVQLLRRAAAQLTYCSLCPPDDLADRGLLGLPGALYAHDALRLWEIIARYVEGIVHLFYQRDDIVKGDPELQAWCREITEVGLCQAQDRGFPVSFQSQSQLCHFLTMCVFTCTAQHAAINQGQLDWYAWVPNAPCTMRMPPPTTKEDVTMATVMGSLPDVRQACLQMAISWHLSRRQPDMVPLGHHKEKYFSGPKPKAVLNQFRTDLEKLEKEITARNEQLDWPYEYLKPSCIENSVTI
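Purified human 12hLO at 150 nM in 25 mM Hepes, 0.01% Triton X-100, pH 7.0, preincubated 15 min at room temperature with compound. Reaction started with 40 uM arachidonic acid, 30 min at room temperature. Hydroperoxide measured by Fe-xylenol orange, 573/405 nm absorbance ratio.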
PINK1 expr mod: PINK1 expression modulation; AID 624263; 0.2% of 410,000 active; PINK1 immunofluorescence, high-content cytometry, 24 h; Potency, µM (doses to about 76.6 µM), hits mostly activators; active = well fitted activation curve with a large enough effect; inconclusive = small, poorly fitted or top-dose-only effect; cell line not stated here; also: nearly all actives have a fitted effect of over 65% in size
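Decision-based qHTS: stable cells, 24 h exposure to five compound concentrations, CCCP as control. Fixed cells stained for PINK1 plus nuclear, mitochondrial and cell markers, cytometer read.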
KB-V1 cytotox: KB-V1 MDR subline cytotoxicity; KB-V1 MDR cells viability, CellTiter-Glo, 72 h; Potency, µM (doses to about 46.1 µM), hits mostly cytotoxic; 3.4% of 400,000 active; AID 1347076; also: nearly all actives have a fitted effect of over 60% in size
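Luminescent ATP read-out (CellTiter-Glo, 10 min) measures survival of drug-selected KB-V1 MDR cells after 72 h, 37 degrees C compound exposure. Medium: phenol-red-free DMEM, 10% FBS. Values from fitted concentration-response curves.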
MCF10A rereplic: induces DNA re-replication in MCF 10a normal breast cells; 2.9% of 350,000 active; Potency, µM (doses to about 46.1 µM), hits mostly activators; MCF 10A DNA re-replication, Hoechst nuclear intensity, 48 h; also: nearly all actives have a fitted effect of over 50% in size
SW480 rereplic: induces DNA re-replication in SW480 colon adenocarcinoma cells; SW480 DNA re-replication, Hoechst DNA content imaging, 48 h; Potency, µM (highest dose often 46.1 µM), most hits filed as activators; 1.8% of 340,000 active; AID 624297; also: nearly all actives have a fitted effect of over 55% in size
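Compounds, transferred as 23 nL by pin tool, were incubated with cells for 48 hr; DNA content per nucleus was then quantified by Hoechst staining and fluorescence plate imaging.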
KB-3-1 tox: kills parental KB-3-1 adenocarcinoma cells | KB-3-1 viability, CellTiter-Glo ATP luminescence, 72 h | Potency, µM (doses to about 46.1 µM), actives largely listed as cytotoxic | 1.4% of 400,000 active; also: nearly all actives have a fitted effect of over 60% in size
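KB-3-1 parental drug-naive adenocarcinoma cells in DMEM/10% FBS, incubated 72 h at 37 C with pin-transferred compounds across a concentration series. Viability by CellTiter-Glo luminescence; concentration-response curves fitted after normalization.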
A number is an active result; i = inactive; ? = inconclusive; nt = no result given. Unless noted, calls follow the shape of the dose curve; as a rule, active = well fitted curve in the direction sought with a large enough effect; inconclusive = small, poorly fitted or top-dose-only effect, or another doubt; inactive = no such curve, though single readings can be large; an effect the other way counts as inactive or inconclusive.

SMILES | ALOX12 inh | PINK1 expr mod | KB-V1 cytotox | MCF10A rereplic | SW480 rereplic | KB-3-1 tox
COC(=O)C1=CN(c2cccc(OCc3ccccc3)c2)C(N)=C(C#N)C1c1ccccc1 (centres undefined) | i | nt | ? | nt | nt | i
CCc1ccc(N2C(=O)CSC23C(=O)N(Cc2cccc(OC)c2)c2ccccc23)cc1 (centres undefined) | i | i | 10.3µM | nt | nt | ?
COC(=O)CCN(Cc1cccc(C)c1)CC(C)C | i | nt | nt | nt | nt | nt
CCn1nc(C)cc1C(=O)N1CCCN(Cc2ccc(F)cc2)C(C(C)C)C1 (centres undefined) | i | nt | nt | nt | nt | nt
O=C(CSc1nc(-c2ccccc2)c(-c2ccccc2)o1)N1CCOCC1 | i | i | ? | 16µM | i | ?
NC(=O)CCN(C(=O)c1cccc(Cl)c1)c1ccc(F)cc1 | i | nt | nt | nt | nt | nt
Cc1cc(S(=O)(=O)Nc2cc3c(cc2NCc2ccccc2)n(C)c(=O)n3C)ccc1F | i | i | 20.6µM | nt | nt | i
CC(C)c1ccccc1NC1=NS(=O)(=O)c2ccccc21 | i | nt | nt | nt | nt | nt
Cc1oc(-c2cccc(Cl)c2)nc1CN1CCN(C(=O)c2ccco2)CC1 | 35.5µM | nt | nt | nt | nt | nt
O=C(Cn1ccc2ccc(Cl)cc21)N1CCOCC1 | i | nt | nt | nt | nt | nt
COc1ccc(C(=O)Cn2nc(CNc3ccc(Br)cc3)[n+]3c2CCCCC3)cc1 | i | i | i | ? | i | 20.6µM
O=C(c1ccccc1)c1ccc2n1CCC2C(=O)Nc1ccc(C(F)(F)F)cc1 (centres undefined) | i | nt | nt | nt | nt | nt
CCOC(=O)[C@]12CCC=C1N(Cc1ccc(Cl)cc1Cl)C(=O)[C@H](CC(=O)N1CCCC1)C2 | ? | i | ? | nt | nt | i
Cn1nc(C(F)(F)F)c(C(=O)Nc2ccc(F)cc2F)c1Sc1cccc(Cl)c1 | i | i | 16.4µM | ? | ? | i
C[C@H](O)[C@@H]1CN2CCc3c([nH]c4ccc(-c5ccc6c(c5)OCO6)cc34)[C@@H]2C[C@@H]1N(C)C(=O)NC1CCCCC1 | ? | i | ? | nt | nt | 0.58µM
Cc1cc(C)c2oc(C(=O)NCC(c3cccs3)N3CCOCC3)cc(=O)c2c1 (centres undefined) | i | nt | nt | nt | nt | nt
CCOC(=O)c1cccc(NC(=O)C2CCN(S(=O)(=O)c3cccs3)CC2)c1 | i | i | 7.3µM | i | i | ?
CC(=O)c1cnc2n(c1=O)CCS2 | i | i | i | i | 13µM | i
O=C1c2ccccc2NC(c2ccc(-c3cccs3)o2)N1O (centres undefined) | ? | i | ? | i | i | ?
COc1ccc(CN2CCN(c3ccccc3OC)CC2)cc1OC | ? | i | ? | 2.06µM | i | i
CCCCCCc1cc2cc(-c3nnc(-c4cc(OC)c(OC)c(OC)c4)o3)c(=O)oc2cc1O | nt | ? | ? | 0.517µM | 8.2µM | ?
Fc1ccc(NC(=S)NCCc2ccc(Cl)cc2)cc1 | i | i | ? | ? | ? | i
O=C(Nc1ccc(Br)cc1)c1cc2ccc(O)cc2oc1=O | i | nt | nt | nt | nt | nt
O=C(NCCc1ccccc1)C1Cc2c(-c3ccc4c(c3)OCO4)ccnc2O1 (centres undefined) | i | i | ? | nt | nt | ?
COc1cc(C(=O)NC(=S)Nc2ccc3ccccc3c2)cc(OC)c1OC | 17.8µM | i | i | nt | nt | i
SMILES | ALOX12 inh | PINK1 expr mod | KB-V1 cytotox | MCF10A rereplic | SW480 rereplic | KB-3-1 tox
CN(c1ccc([N+](=O)[O-])cc1C(=O)Nc1ccccc1)C1CCCCC1 | i | i | 13µM | i | i | i
O=C(CCc1nc2ccccc2c(=O)[nH]1)Nc1ccc(Cl)c(Cl)c1 | ? | i | 21µM | i | i | i
CC(NC(=O)C1(S(=O)(=O)c2ccc(Cl)cc2)CC1)c1ccccc1 (centres undefined) | i | i | 21µM | i | i | i
CC(=O)Nc1ccc(-c2ccnc3c2CC(C)(C(=O)NCc2ccc(F)c(F)c2)O3)cc1 (centres undefined) | ? | i | i | nt | nt | 8.2µM
Oc1ccccc1Oc1ncc(Br)c(Cl)n1 | 32µM | i | i | i | i | i
COc1cc(/C=C/C(=O)Nc2nc3ccc(S(=O)(=O)N(C)C)cc3s2)cc(OC)c1OC | i | ? | i | ? | 10µM | ?
O=C(Nc1ccccc1N1CCCCC1)c1cccs1 | i | i | i | 21µM | i | i
COc1cc(-c2ccc(NC(=O)c3ccc(C)cc3)c(OC)c2)ccc1NC(=O)c1ccc(C)cc1 | i | i | i | 1.6µM | 2.6µM | i
COc1ccc(CNC(=O)C2Cc3c(-c4cccc(C(C)=O)c4)ccnc3O2)cc1OC (centres undefined) | ? | i | i | nt | nt | ?
COc1ccc(-c2cc(CNC(=O)CCl)on2)cc1 | i | i | i | ? | ? | ?
COc1cncc(CN2CCC3(CC2)COCCN3C(=O)OCc2ccccc2)c1 | i | nt | nt | nt | nt | nt
N#Cc1nc(-c2ccc(S(=O)(=O)N3CCCCCC3)cc2)oc1NCc1ccco1 | i | nt | nt | nt | nt | nt
CN1CCN(C(=O)CCN2C(=O)/C(=C/c3ccc(F)cc3)SC2=S)CC1 | i | i | i | ? | i | 21µM
O=C(c1ccccc1)c1ccc2nc(-c3ccco3)c(-c3ccco3)nc2c1 | ? | i | ? | ? | ? | i
O=C(Nc1ccccc1)N1CCn2c(nc3ccccc32)C1 | i | i | 23µM | i | i | i
COc1cccc(NC(=O)NC[C@H]2O[C@@H](CC(=O)N3CCN(c4ccc(F)cc4)CC3)[C@H](O)[C@@H]2O)c1 | i | nt | nt | nt | nt | nt
O=C/C(=C\Nc1ccccn1)c1nc2ccccc2o1 | i | i | i | 21µM | ? | i
COC(=O)CNC(=O)C(c1ccccc1)c1ccccc1 | i | nt | nt | nt | nt | nt
Cn1c(=O)[nH]c(=O)c2c1nc(N1CCN(CC(N)=O)CC1)n2Cc1ccc(Cl)cc1 | i | nt | nt | nt | nt | nt
CN(C)c1ccc(/C=C/C(=O)c2c(O)c3ccccc3oc2=O)cc1 | i | i | i | i | ? | i
COc1ccc(CCn2c(=S)[nH]c3cc(C(=O)NCc4ccco4)ccc3c2=O)cc1OC | nt | i | i | ? | i | 16µM
COc1ccc(N2CCOCC2)c(NC(=O)COc2cccc(C)c2)c1 | i | i | 13µM | i | i | i
O=C(CN1CCN(c2ccccc2Cl)CC1)NC1CCCc2ccccc21 (centres undefined) | i | i | 9.2µM | i | ? | ?
Cc1cc(SCC(=O)N/N=C/c2ccccc2C(=O)O)c(C)cc1Br | i | i | ? | i | i | i
O=C(NC(=S)NCCO)c1cn(-c2ccccc2)nc1-c1ccccc1 | 40µM | i | i | i | i | i
SMILES | ALOX12 inh | PINK1 expr mod | KB-V1 cytotox | MCF10A rereplic | SW480 rereplic | KB-3-1 tox
C#CCNC(=O)C1=C[C@H](c2cn(C(C)=O)c3ccccc23)C[C@H](OCc2ccc(CO)cc2)O1 | i | i | i | i | i | i
O=C(Nc1nnc(-c2ccccc2Cl)o1)c1ccc(S(=O)(=O)N2CCCCCC2)cc1 | nt | i | 8.2µM | 4µM | ? | ?
CCOC(=O)C1=C(N)Oc2ccc(Br)cc2[C@@H]1[C@@H](C#N)C(=O)OCC | 10µM | nt | nt | nt | nt | nt
Cc1onc(-c2ccccc2)c1C(=O)Nc1sc2c(c1C#N)CCC2 | ? | i | 4.6µM | ? | ? | ?
CCCCCCCCC(=O)N/N=C/c1cccc(Br)c1 | i | nt | i | 18µM | i | i
Cc1nn2c(c1-c1ccccc1-c1ccccc1)N(CCC(C)C)CCC2 | 39.8µM | nt | nt | nt | nt | nt
Cc1ccc2[nH]nc(C(=O)N3CCCC(N(C)CCc4ccccc4)C3)c2c1 (centres undefined) | i | nt | nt | nt | nt | nt
Cc1nc(SCc2ccc(OCCC(C)C)cc2)n[nH]1 | i | i | i | i | 23µM | i
Cc1nc([N+](=O)[O-])c(Br)n1CC(=O)c1ccc(F)cc1 | i | i | i | 21µM | ? | i
Cc1ccc(C)c(NC(=O)c2cc(C)nc3ccccc23)c1 | i | i | i | i | i | i
Cc1ccc(C(=O)C2CCN(C(=S)NCCCOC(C)C)CC2)cc1 | ? | i | i | i | 15µM | i

Source: PubChem BioAssay (National Center for Advancing Translational Sciences (NCATS))
